By AC50 is commonly meant the midpoint of the concentration-response curve, whichever way the signal moves.

Each structure is given as a SMILES string. Records with an inconclusive call do not appear. Activity calls are given as the source filed them. The calls were made as follows, unless noted: active = hit-call score of the fitted dose curve at least 0.9, where 1 is the maximum; inconclusive = response in the unintended direction; inactive = score below 0.9.

Data on 17 molecules can be found in PubChem BioAssay (EPA / NIEHS).

One assay in a line: CCTE_Shafer_MEA_dev_AB: CCTE's Alamar Blue Assay for Cytotoxicity in the Neural Network Formation Assay, Shafer Lab (AID 2284083).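 Also: resazurin reduction fluorescence as viability of cultured neurons; twelve days of exposure from plating with re-dosing on DIV 5 and 9.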 Put shortly: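 Resazurin fluorescence, relative to DMSO, gauges viability after twelve days of exposure that began at plating of rat cortical neurons (1.5 x 10^5 cells/well, 48-well MEA); treatment renewed with full medium exchange on DIV 5 and 9.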
(In general: The colour change of resazurin is a common sign of viable cells or microbes.)
For the molecule `N#Cc1ccc(CC(=NNC(=O)Nc2ccc(OC(F)(F)F)cc2)c2cccc(C(F)(F)F)c2)cc1`, the molecule was called inactive.

On to `CN(C)C(=N)N=C(N)N`, for which the molecule was classed as inactive.

Regarding `c1ccc2c(c1)c1cccc3ccc4cccc2c4c31`, the call was inactive.

The next assay is described as follows: CCTE_Shafer_MEA_acute_LDH: CCTE's Lactate Dehydrogenase Assay for Cytotoxicity in the Neural Acute Assay, Shafer Lab (AID 2284086).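 Also: active means LDH release rises above DMSO vehicle level.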 The procedure, abridged: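 LDH absorbance at 490 nm in medium taken right after 40-min compound exposure; rat primary cortical neuron networks on MEA plates, days post-plating 13 or 15. Increase over DMSO baseline scored as cytotoxicity.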
For the molecule `CCCCCCCCC=O`, the result was inactive.

Consider `CN(C)C(=N)N=C(N)N`, for which the molecule was classed as inactive.

On to `CC[Si](OC(C)=O)(OC(C)=O)OC(C)=O`, for which the molecule was classed as inactive.

Take `CC(=O)OCCC(C)CC(C)(C)C` (stereo unspecified): the call was inactive.

In the case of `OC1OC[C@@H](O)[C@H](O)[C@H]1O` (stereo partly specified), the result was inactive.

As for `COc1cc(C=O)ccc1OC(=O)C(C)C`, the result was inactive.

Consider `OC[C@H]1O[C@H](O[C@]2(CCl)O[C@H](CCl)[C@@H](O)[C@@H]2O)[C@H](O)[C@@H](O)[C@H]1Cl`, for which the molecule was classed as inactive.

Turning to `C=CCOC(=O)CCC1CCCCC1`, the call was inactive.

On to `C[C@H]1C[C@@H]2[C@H]([C@@H](O)C[C@@]3(C)[C@H]2CC[C@]3(O)C(=O)CO)[C@@]2(C)C=CC(=O)C=C12`, for which the result was inactive.

`CCC(=O)OCc1ccccc1`: the result was inactive.

`CC(=O)[C@H]1CC[C@H]2[C@@H]3CC=C4C[C@@H](O)CC[C@]4(C)[C@H]3CC[C@]12C`: the result was inactive.

For `C=C[Si](OCC)(OCC)OCC`, the call was inactive.

Take `NCCNCCN`: the outcome was inactive.

As to `CC(C)(COC(=O)c1ccccc1)COC(=O)c1ccccc1`, the call was inactive.

In the case of `Cc1cc(C2(c3cc(C)c(O)cc3C)OS(=O)(=O)c3ccccc32)c(C)cc1O`, the call was inactive.

The next assay can be described thus: CCTE_Shafer_MEA_dev_mutual_information_norm: CCTE's Neural Network Formation Assay for Mutual Information Normalization, Shafer Lab (AID 2284091; active = hit-call score of the fitted dose curve at least 0.9, where 1 is the maximum; inactive = score below 0.9;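 as to AC50: potency is for a decrease in mutual information relative to DMSO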). The protocol: CCTE_Shafer_MEA_dev assay is conducted using Axion Biosystems 48 well microelectrode array (MEA) plates and Maestro recording system. Each well of the MEA plate contains a grid of 16 microelectrodes embedded in the culture surface. Electrically active cells, such as neurons, can be cultured over the electrodes, and electrical activity in these cells can be recorded extracellularly. The spontaneous firing of neurons is captured from each electrode on a microsecond timescale providing both temporally and spatially precise data. […] The CCTE_Shafer_MEA_dev assay uses primary cultures of rat cortical neurons. Recordings are made on days post-plating 5, 7, 9 and 12. As these cultures mature over time, neural networks develop functional activity and form cohesive networks in which electrical activity can be highly coordinated. CCTE_Shafer_MEA_dev_mutual_information_norm is 1 of 19 assay components of the CCTE_Shafer_MEA_dev assay. It is a measure of shared information between electrodes during a recording in a microelectrode array (MEA) using Axion Biosystems Maestro 768 channel amplifier with the AxIS adaptive spike detector. To collapse across multiple recordings made on days post-plating 5, 7, 9 and 12, the trapezoidal area-under-the-curve of the component is calculated.Data from the assay component CCTE_Shafer_MEA_dev_mutual_information_norm was analyzed into 1 assay endpoint. This assay endpoint, CCTE_Shafer_MEA_dev_mutual_information_norm, was analyzed in the negative analysis fitting direction relative to DMSO as the negative control and baseline of activity. Using a type of functional reporter, gain or loss-of-signal activity can be used to understand electrical activity.
On the day prior to culture, each well was coated thoroughly with 150 uL of 0.05% polyethyleneimine (PEI, Sigma Cat P3143) in 50 mM HEPES (Sigma Cat H7523) at a pH of 8. The plate was incubated at 37C for one hour. PEI was rinsed out with 500 uL of sterile water three times. Plates were stored at 4C until the day of culture. […]
`N#Cc1ccc(CC(=NNC(=O)Nc2ccc(OC(F)(F)F)cc2)c2cccc(C(F)(F)F)c2)cc1`: the AC50 is 0.672 µM (active).

As for `CN(C)C(=N)N=C(N)N`, the call was inactive.

For `c1ccc2c(c1)c1cccc3ccc4cccc2c4c31`, the result was inactive.
